Data on 40 compounds can be found in PubChem BioAssay (EPA / NIEHS).

Calls of active or inactive are those of the source. How the source made its calls: active means hit-call score of the fitted dose curve at least 0.9, where 1 is the maximum; inactive means score below 0.9.

Read-out in the assay: Interleukin-1 alpha (IL1a), IL1A (gene 3552)
Kind of assay: BSK_BE3C_IL1a: BioMAP Diversity Plus: BE3C Assay for Interleukin-1 alpha (IL1a) Biomarker Activity (AID 2283016). Particulars: primary human bronchial epithelial cells; actives raise or lower the signal. As to the method:
BSK_BE3C is a cell-based, multiplexed-readout assay that uses bronchial epithelial cell, a human lung primary cell, with measurements taken at 24 hours after chemical dosing in a 96-well plate.BSK_BE3C_IL1a is an assay component measured in the BSK_BE3C assay. It measures IL-1a antibody related to regulation of gene expression using ELISA technology.Data from the assay component BSK_BE3C_IL1a was analyzed into 1 assay endpoint. This assay endpoint, BSK_BE3C_IL1a, was analyzed with bidirectional fitting relative to DMSO as the negative control and baseline of activity. Using a type of binding reporter, gain or loss-of-signal activity can be used to understand changes in the signaling as they relate to the gene IL1A. Furthermore, this assay endpoint can be referred to as a primary readout, because this assay has produced multiple assay endpoints where this one serves a signaling function. To generalize the intended target to other relatable targets, this assay endpoint is annotated to the cytokine intended target family, where the subfamily is interleukins.
The levels of cell surface (or secreted, indicated by the prefix "s") biomarker endpoints were measured by ELISA. Overt cytotoxicity to cells in confluent adherent cultures (all systems other than the BT system) was assessed by measuring total protein levels using sulforhodamine B (SRB) staining in parallel cultures at the time of biomarker measurements, indicated as SRB endpoints. For proliferation assays for adherent cell types, individual cell types are cultured at sub-confluence and relative cell numbers quantified by SRB staining at time points optimized for each system (48 h: 3C and CASM3C systems; 72 h: BT and HDF3CGF systems; 96 h: SAg system). SRB was performed by staining cells with 0.1% SRB after fixation with 10% TCA and reading wells at 560 nm.Viability and proliferation of PBMC (T cells) was quantified by Alamar Blue reduction for the SAg and BT systems. For PBMC viability (referred to as PBMC Cytotoxicity within the assay endpoint names), cells were plated (75,000/well in a 96-well plate) and then chemical samples added for 1 h before addition of activators, SEB and TSST-1 (20 ng/mL final concentration each). Cells were incubated for 90 h. Then, Alamar Blue (20 uL/well) (Invitrogen, Cat DAL1100) was added for 6 h, and the plates were read with a fluorescence microplate reader at 546/580 nm (excitation/emission). For PBMC proliferation, cells were plated and activated as above but incubated for only 16 h prior to addition of Alamar Blue. Plates were read after 6 h.
For `S=P(N1CC1)(N1CC1)N1CC1`, the outcome was inactive. As usually defined, the AC50 is the concentration giving half of the maximal activity seen. As to `CCN(CC)C(=S)SSC(=S)N(CC)CC`, the AC50 is 16.3 µM (active). With `COc1cc2c(c(OC)c1OC)-c1ccc(OC)c(=O)cc1[C@@H](NC(C)=O)CC2`, the outcome was inactive. Still for that read-out and setting: the result for `CC(C)CC(C)O` (stereo not given) reads “inactive”; that for `O=S1(=O)CCCO1`, “inactive”. As for `FC(F)=C(F)C(F)(F)C(F)(F)C(F)(F)C(F)(F)C(F)(F)C(F)(F)F`, the result was inactive. Consider `CC(C)c1nnc2ccc(-c3ocnc3-c3cc(F)ccc3F)cn12`, for which the result was inactive. For the compound `O=C(O)c1ccc2c(c1)nc(C(=O)NC1CCN(C3CC3)CC1)n2Cc1cc(-c2ccc(Cl)s2)on1`, the result was inactive.

With `CCc1cccc(CC)c1N`, the result was inactive. With `CCCC(CCC)C(=O)O`, the outcome was inactive. Still for that read-out and setting: the result for `CCCCCCCC1CCC(=O)O1` (stereo not given) reads “inactive”; that for `Cn1cc[nH]c1=S`, “inactive”. On the same count and under the same terms, as for `CCn1nc(C)c2c1C(=O)NCC(c1ccc(O)cc1)=N2`, the entry is “inactive”; as for `OC(Cn1cncn1)(Cn1cncn1)c1ccc(F)cc1F`, “inactive”. Consider `CC[C@H](C)C(=O)O[C@H]1C[C@H](O)C=C2C=C[C@H](C)[C@H](CC[C@@H](O)C[C@@H](O)CC(=O)O)[C@H]21`, for which the outcome was inactive. On the same count and under the same terms, the result for `OCC(CO)(CO)CO` reads “inactive”; that for `C[C@@H](Oc1ccc(CNC(=O)c2cccnc2Oc2ccc3c(c2)OCO3)c(F)c1)C(=O)O`, “inactive”; that for `Cn1c(=O)c2[nH]cnc2n(C)c1=O`, “inactive”. Still for that read-out and setting: as for `NC(=O)N1c2ccccc2C=Cc2ccccc21`, the entry is “inactive”. On the same count and under the same terms, as for `O=C(NO)C1(NS(=O)(=O)c2ccc(Oc3ccc(F)cc3)cc2)CCOCC1`, the entry is “inactive”; as for `NCC(F)(F)C(F)(F)C(F)(F)C(F)(F)F`, “inactive”; as for `CCCCC(CC)C(=O)OCCOCCOCCOC(=O)C(CC)CCCC` (stereo not given), “inactive”. As for `NNC(=O)c1ccncc1`, the result was inactive.

For `OCc1ccccc1`, the outcome was inactive. The same measure, in the same setting: the result for `OCCC(F)(F)C(F)(F)C(F)(F)C(F)(F)F` reads “inactive”; that for `CCCCCCCCN(C)C`, “inactive”; that for `OCCNCCO`, “inactive”. For `CCCOc1ccc(S(=O)(=O)N2CCN(CC)CC2)cc1-c1nc2c(CC)n(Cc3ccccn3)nc2c(=O)[nH]1`, the outcome was inactive. Same read-out and setting: the result for `O=C(O)c1cccc(C(=O)O)c1` reads “inactive”. Still for that read-out and setting: as for `FC(F)(F)C(F)(F)C(F)(F)C(F)(F)C(F)(F)C(F)(F)I`, the entry is “inactive”.

As for `CCCCCCCCCCCCCCCCOS(=O)(=O)O`, the concentration at half-maximal activity (AC50) was 14.7 µM (active).

As to `COCc1nnc(-c2ccc[n+]([O-])c2)n1-c1c(Cl)c(Cl)cc2[nH]c(=O)c(=O)[nH]c12`, the outcome was inactive.

As for `COS(C)(=O)=O`, the outcome was inactive. On the same count and under the same terms, as for `CNC(C)=O`, the entry is “inactive”; as for `OCc1c[nH]c2ccccc12`, “inactive”; as for `CC(C)C(=O)Nc1ccc([N+](=O)[O-])c(C(F)(F)F)c1`, “inactive”. Still for that read-out and setting: as for `c1ccc2cc3ccccc3cc2c1`, the entry is “inactive”; as for `C=CN1CCCC1=O`, “inactive”. Same read-out and setting: as for `O=c1[nH]cnc2c1ncn2[C@H]1CC[C@@H](CO)O1`, the entry is “inactive”. Regarding `C=CCc1cc(S(=O)(=O)c2ccc(O)c(CC=C)c2)ccc1O`, the half-maximal activity concentration (AC50) is 21.1 µM (active).
